A selection: hits, their analogues and other compounds. The true share with any hit is near 2.2%.
KLF5 inh: inhibitors of KLF5 expression; DLD-1 KLF5 promoter-luciferase reporter, luminescence; inhibition, % at 5 µM; actives 0.23% (n = 290,000);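 active = inhibition above a per-plate limit of that plate's mean compound inhibition plus 3 SD, cut at about 60% in these data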;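 also: higher means less KLF5 promoter-driven luciferase light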
aSyn 5UTR inh: MLPCN primary screen, SNCA 5' untranslated region; alpha-synuclein 5'UTR reporter, inhibitor activity; inhibition, % (tested at 7.5 µM); actives 0.82% (n = 300,000); AID 1813; in the data active = inhibition above about 60%; inconclusive = no clear call, values can overlap the other calls;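 also: H4 neuroglioblastoma cells stably carrying SNCA 5'UTR luciferase fusion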
Ba/F3 V617F tox: reduce viability of Ba/F3 cells dependent on JAK2V617F; Ba/F3 EpoR-JAK2V617F viability, ATP luminescence; inhibition, % at 5.6 µM; actives 1.1% (n = 220,000); AID 1446;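 active = inhibition above the campaign mean plus 3 SD over all tested compounds, cut at about 24% in these data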;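 also: cytokine-independent growth of Ba/F3 cells driven by EpoR plus mutant JAK2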
BaF3 tox: reduces parental Ba/F3 cell viability, JAK2V617F counter-screen | inhibition, % at 5.6 µM | actives 1.1% (n = 220,000) | CellTiter-Glo ATP luminescence;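 active = inhibition above a per-campaign cutoff, the mean inhibition of all tested compounds plus 3 SD, cut at about 27% in these data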
IEC-6 tox: kills IEC-6 intestinal cells in KLF5 counter-screen. AID 1825. IEC-6 cytotoxicity, luminescence viability. actives 0.78% (n = 290,000). inhibition, % at 5 µM
APP 5UTR inh: APP translation inhibition; AID 1285; actives 0.82% (n = 190,000); SH-SY5Y APP 5'UTR-luciferase reporter, luminescence; inhibition, % at 2 µM;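 active = inhibition above a set limit, derived from the sample mean plus 3 SD, cut at about 45% in these data; inconclusive = one replicate passes the limit while the other fails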
IEC-6 tox confirm: confirmation of cytotoxic compounds in rat IEC-6 intestinal epithelial cells | shares compounds with IEC-6 tox | IEC-6 rat intestinal epithelial viability, luminescence | inhibition, % at 5 µM | actives 63% (n = 1,900)
Numbers stand for hits; . = inactive; ? = inconclusive; / = no result given. Rule as the data show it, unless noted: active = inhibition above about 22%; inactive = the rest.

SMILES	KLF5 inh	aSyn 5UTR inh	Ba/F3 V617F tox	BaF3 tox	IEC-6 tox	APP 5UTR inh	IEC-6 tox confirm
Cc1nnc(NC(=O)c2nc(S(=O)(=O)Cc3ccccc3C)ncc2Cl)s1	.	.	/	/	68.9	/	.
COc1ccc(NC(=O)Cc2ccc(-c3ccccc3)cc2)cn1	.	.	.	.	40.1	.	.
COc1ccccc1-n1nnnc1SCC(=O)Nc1cc(C)on1	.	.	.	.	.	.	/
CCc1nnc(NC(=O)c2nc(S(=O)(=O)Cc3ccc(C)cc3)ncc2Cl)s1	.	.	/	/	49.7	/	.
COc1ccc(NC(=O)/C(Cl)=C(/Cl)S(=O)Cc2ccc(Cl)cc2)cn1 (configuration not stated)	.	/	100.1	85.8	42.1	95.9	55.8
COC(=O)C1SCC2C(=O)N(Cc3ccc(Cl)c(Cl)c3)CC(=O)N21 (configuration not stated)	.	.	.	.	.	.	/
CNc1nc2cc([N+](=O)[O-])c([N+](=O)[O-])cc2nc1NC	.	.	75	69	40	.	34
O=C(O)CCCN=CC1=C(O)C(C(=O)c2ccccc2)CCC1=O (configuration not stated)	.	.	.	.	.	.	/
CCN1CCS/C1=C\C=C\C1=[N+](CC)CCS1	.	.	101	90	37	.	31
CC(C)(C)C1CCC(=NNC(=O)c2ccccc2-n2cccc2)CC1 (configuration not stated)	.	.	.	.	.	.	/
CC(=O)c1cccc(NS(=O)(=O)c2cc(-c3cnc(C4CC4)o3)ccc2C)c1	.	.	/	/	41.0	/	31.3
Cc1ccc2c(c1)C(c1ccccc1)N(C(=O)CC(C)C)CC(=O)N2 (configuration not stated)	.	.	/	/	.	/	/
Cc1ccc(-n2nnnc2Sc2ccc(S(=O)(=O)NCCN(C)C)cc2[N+](=O)[O-])cc1	.	.	96	68	28	.	47
O=C(N/N=C/c1cccs1)c1cc(C2CC2)nc2ccccc12	.	.	.	.	.	.	/
CCN1CCS/C1=C/C=C/C1=[N+](CC)CCS1	.	.	99	81	27	.	30
CCOc1ccc2c(c1)C(=O)C(=O)N2CC1COc2ccccc2O1 (configuration not stated)	.	.	/	/	72	/	.
COc1ccccc1CNS(=O)(=O)c1ccc(-c2cnc(C3CC3)o2)cc1	.	.	/	/	69.2	/	53.7
NC(=O)c1ccc[n+](CC(=O)c2ccccc2)c1	.	.	60	27	22	/	.
CCOc1ccc(OCCn2c(=S)[nH]c3c(N)ncnc32)cc1	.	.	.	.	.	.	/
CCN(CC)c1ccc(/C=C/c2ccc3ccc(OC)cc3[n+]2CC)cc1	.	.	/	/	47.6	/	31.0
Cc1nc2ccc(C(=O)N3c4ccccc4CC3C)cc2s1 (configuration not stated)	.	.	.	.	25.0	.	34.4
CC12CCC(C(=O)N(c3ccccn3)c3ccccn3)(OC1=O)C2(C)C (configuration not stated)	.	.	.	.	.	.	/
CCCCCN=Cc1c(C)[nH]n(-c2nc3ccccc3s2)c1=O	.	62.5	48.4	45.9	45.2	.	51.0
Cn1c2ccccc2c2nnc(SCC(N)=O)nc21	.	.	/	/	.	/	/
COc1cc(NC(=O)c2cc(-c3ccccc3Cl)on2)cc(OC)c1OC	.	.	/	/	54.6	/	33.2
SMILES	KLF5 inh	aSyn 5UTR inh	Ba/F3 V617F tox	BaF3 tox	IEC-6 tox	APP 5UTR inh	IEC-6 tox confirm
CNC(=O)N1CCC(C(=O)c2c(C)c(C)c(C)c(C)c2C)CC1	.	.	/	/	.	/	/
CCCC1(c2ccccc2)NC(=O)N(C/C=C/Cl)C1=O (configuration not stated)	.	.	/	/	.	/	/
COc1cc(C(=O)Nc2ccccc2C(=O)Nc2ccccn2)cc(OC)c1OC	.	.	/	/	32.8	/	.
O=C(Nc1ccc(F)cc1F)c1cc2nc3c(c(C(F)(F)F)n2n1)CCCC3	.	.	.	.	.	.	/
Cc1cc2nnc(SCC(=O)NCc3cccs3)n2c2ccccc12	.	.	31.0	39.8	33.9	.	24.3
CCCN1CCC(NCc2cn(C)nc2-c2ccc(Oc3ccccc3)cc2)CC1	.	.	52.5	67.5	35.9	/	43.0
Clc1ccc(OCCOCCN2CCc3ccccc3C2)c(Cl)c1	.	.	.	.	.	.	/
Cc1ccc2[nH]c3c(NCc4ccccc4)ncnc3c2c1	.	.	/	/	30.3	/	.
Cc1cccc(C)c1OCC(=O)NNC(=S)NC(=O)C1CC1	.	.	/	/	29.3	/	.
O=C(COc1ccccc1)NCc1ccccc1	.	.	.	.	.	.	/
O=C1c2cccc3c(N4CCCCC4)ccc(c23)C(=O)N1c1ccc(Cl)cn1	.	/	.	.	.	.	/
CCCc1nn2c(=O)cc(CSCC(=O)Nc3ccc(OC)cc3)nc2s1	.	.	/	/	.	/	/
COc1cc(C(=O)Nc2ccc3c(c2)nc(C)n3C)cc(OC)c1OC	.	.	/	/	30.3	/	.
Cc1cc(C[n+]2ccsc2N)c2ncccc2c1	.	.	.	.	.	/	/
COc1cccc(OCc2cc(/C=N/Nc3ccc(C(=O)O)cc3)ccc2OC)c1	.	.	.	.	28	/	55
Cc1nnc(NC(=O)c2cc(S(=O)(=O)N3CCCCC3)ccc2Cl)s1	.	.	/	/	.	/	/
O=C(Nc1ccc(F)cc1F)c1csc(-c2ccccc2)n1	.	.	.	.	.	.	/
CCOc1ccc(S(=O)(=O)n2cc(F)c(=O)[nH]c2=O)cc1	.	.	43.9	59.8	85.8	.	.
CCOc1cc(CNCCc2ccc(S(N)(=O)=O)cc2)ccc1OCc1ccc(Cl)cc1	.	97.5	.	.	24.2	.	.
COc1cccc(N2CCN(C(=O)c3ccc(CS(=O)c4ccc(Cl)cc4)o3)CC2)c1 (configuration not stated)	.	107	/	/	81	/	57
O=C(CSc1cccc[n+]1[O-])CSc1cccc[n+]1[O-]	.	.	.	.	55.2	.	.
C/C(=N/NC(=O)CN(c1ccccc1)S(=O)(=O)c1ccccc1)c1ccccc1O	.	.	/	/	45.6	/	38.0
CCOc1ccc(N2CC(NC(=O)c3cccc4ccccc34)CC2=O)cc1 (configuration not stated)	/	.	/	/	/	/	/
